According to PubChem BioAssay AID1159580 (chemical genetic matrix, 2015):
Several values for one entry are separate records, joined by “and”; a condition that tells them apart may be missing. Equal values may be shown once. Hit rate of the full screen: of about 5,500 compounds, about 2,000 (36%) were called active. Inconclusive results (about 18%) are left out. Rule as the data show it: active = normalized growth mostly below about 0.91 (no sharp cut-off); inconclusive = no clear call, values can overlap the other calls; inactive = mostly above about 0.92. The list shows a part of the results.

Test: chemical genetic growth profiling, strain panel (AID 1159580);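 also: tested at 20 µM; growth read once vehicle control cultures reached saturation at 30 °C; 1 = growth at the plate median or of vehicle wells; lower values mean less growth of the strain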
Conditions: S. cerevisiae deletion strains, growth OD
[1] = locus YBR229C, strain ROT2, active compounds read low
[2] = locus YDL101C, strain DUN1, active compounds read low
[3] = locus YDR150W, strain NUM1, active compounds read low
[4] = locus YEL061C, strain CIN8, active compounds read low
[5] = locus YGR078C, strain PAC10, active compounds read low
[6] = locus YHR030C, strain SLT2, active compounds read low
[7] = locus YJR043C, strain POL32, active compounds read low
[8] = locus YLR039C, strain RIC1, active compounds read low
[9] = locus YLR262C, strain YPT6, active compounds read low
[10] = locus YMR307W, strain GAS1, active compounds read low
[11] = locus YHR079C, strain IRE1, active compounds read low
[12] = locus YJL095W, strain BCK1, active compounds read low
[13] = locus YJR066W, strain TOR1, active compounds read low
[14] = locus YLR113W, strain HOG1, active compounds read low
[15] = locus YNL183C, strain NPR1, active compounds read low
[16] = locus YOR061W, strain CKA2, active compounds read low
[17] = locus YOR231W, strain MKK1, active compounds read low
[18] = locus YPL256C, strain CLN2, active compounds read low

Measured: normalized growth

CN(C)/C=C1/C(=O)NN=C1CSc1ccccn1
inactive: locus YAL013W, strain DEP1, active compounds read low 1 | [1] 0.999 | locus YCL061C, strain MRC1, active compounds read low 1.03 | [2] 1.03 | [3] 1.04 | [4] 0.999 | [5] 1.02 | [6] 1.09 | locus YHR087W, strain rtc3, active compounds read low 0.948 | [7] 1.02 | locus YJR075W, strain HOC1, active compounds read low 1.01 | locus YKL190W, strain CNB1, active compounds read low 1.02 | [8] 1.11 | locus YLR058C, strain SHM2 (second series), active compounds read low 0.974 | locus YLR085C, strain ARP6, active compounds read low 1.05 | [9] 1.02 | locus YML094W, strain GIM5, active compounds read low 1.01 | locus YMR219W, strain ESC1, active compounds read low 0.982 | locus YMR263W, strain SAP30, active compounds read low 1.01 | [10] 1.07 | locus YNL153C, strain GIM3, active compounds read low 1.03 | locus YNL298W, strain CLA4 (second series), active compounds read low 1.04 | locus YNL322C, strain KRE1, active compounds read low 0.985 | locus YNR030W, strain Alg12, active compounds read low 1.01 | locus YPL055C, strain LGE1, active compounds read low 0.972 | locus YPL241C, strain CIN2, active compounds read low 1 | locus YPR135W, strain CTF4, active compounds read low 1.09

O=C(Nc1cc2c(s1)-c1cc(Cl)ccc1SC2)Oc1ccccc1
inactive: locus YAR019C, strain CDC15, active compounds read low 0.977 | locus YBL105C, strain PKC1, active compounds read low 1.01 | locus YBR135W, strain CKS1, active compounds read low 1.01 | locus YBR136W, strain MEC1, active compounds read low 0.995 | locus YBR160W, strain CDC28, active compounds read low 0.99 | locus YDL017W, strain CDC7, active compounds read low 1.01 | locus YDL028C, strain MPS1, active compounds read low 0.984 | [2] 0.989 | locus YDL108W, strain KIN28, active compounds read low 0.986 | locus YDL132W, strain cdc53, active compounds read low 1 | locus YDL214C, strain PRR2, active compounds read low 0.928 | locus YDR052C, strain DBF4, active compounds read low 0.997 | locus YDR054C, strain cdc34, active compounds read low 0.999 | locus YDR226W, strain ADK1, active compounds read low 1 | locus YDR477W, strain SNF1, active compounds read low 0.964 | locus YER123W, strain YCK3, active compounds read low 0.936 | locus YER133W, strain GLC7, active compounds read low 0.972 | locus YFL009W, strain cdc4, active compounds read low 0.997 | locus YFL029C, strain CAK1, active compounds read low 0.978 | locus YFR003C, strain YPI1, active compounds read low 0.998 | locus YFR019W, strain FAB1, active compounds read low 0.927 | locus YFR028C, strain CDC14, active compounds read low 1 | locus YGR040W, strain KSS1, active compounds read low 0.97 | locus YGR052W, strain FMP48, active compounds read low 1.01 | locus YGR092W, strain DBF2, active compounds read low 0.966 | [6] 0.911 | [11] 0.939 | locus YHR082C, strain KSP1, active compounds read low 0.962 | locus YHR205W, strain SCH9, active compounds read low 0.914 | locus YIL147C, strain SLN1, active compounds read low 0.994 | [12] 0.927 | locus YJL128C, strain PBS2, active compounds read low 1.02 | locus YJL157C, strain FAR1, active compounds read low 0.959 | locus YJR016C, strain ILV3, active compounds read low 0.999 | locus YJR066W, strain TOR1 (second series), active compounds read low 0.946 | [13] 0.951 | locus YKL048C, strain ELM1, active compounds read low 0.98 | locus YKL067W, strain YNK1, active compounds read low 0.946 | locus YKL101W, strain HSL1, active compounds read low 0.953 | locus YKL193C, strain SDS22, active compounds read low 1.01 | locus YKL203C, strain TOR2, active compounds read low 1.01 | locus YLR133W, strain CKI1, active compounds read low 0.938 | locus YLR403W, strain SFP1, active compounds read low 0.946 | locus YML070W, strain DAK1, active compounds read low 0.957 | locus YMR001C, strain CDC5, active compounds read low 1 | locus YMR205C, strain PFK2 (second series), active compounds read low 0.966 | locus YMR277W, strain FCP1, active compounds read low 0.999 | locus YNL006W, strain LST8, active compounds read low 0.99 | locus YNL020C, strain ARK1, active compounds read low 0.938 | locus YNL161W, strain CBK1, active compounds read low 0.993 | [15] 0.941 | locus YNL207W, strain RIO2, active compounds read low 0.997 | locus YNL222W, strain SSU72, active compounds read low 1.01 | locus YNL307C, strain MCK1 (second series), active compounds read low 0.949 | locus YOL078W, strain AVO1, active compounds read low 1 | locus YOL136C, strain PFK27, active compounds read low 0.914 | [16] 0.934 | locus YOR119C, strain RIO1, active compounds read low 0.988 | [17] 0.949 | locus YOR329C, strain SCD5, active compounds read low 1 | locus YPL031C, strain PHO85, active compounds read low 0.963 | locus YPL153C, strain RAD53, active compounds read low 0.968 | locus YPL204W, strain HRR25, active compounds read low 0.959 | locus YPL209C, strain IPL1, active compounds read low 1 | [18] 0.912 | locus YPR025C, strain CCL1, active compounds read low 1.01 | locus YPR106W, strain ISR1, active compounds read low 0.997 | locus YPR111W, strain DBF20, active compounds read low 1.01 | strain NNK1, active compounds read low 1 | strain TSCII, active compounds read low 1
active: [14] 0.849

COc1cccc(O)c1O
inactive: locus YBR021W, strain FUR4, active compounds read low 1.02 | [1] 1.04 | locus YCL029C, strain bik1, active compounds read low 1 | locus YDL035C, strain GPR1, active compounds read low 1.03 | locus YDL074C, strain BRE1, active compounds read low 1.01 | [2] 1.01 | locus YDL134C, strain PPH21, active compounds read low 1.08 | locus YDL185W, strain tfp1, active compounds read low 1.01 | locus YDL192W, strain arf1, active compounds read low 1 | locus YDR101C, strain arx1, active compounds read low 1.01 | [3] 1.04 | locus YDR162C, strain NBP2, active compounds read low 1.07 | locus YDR318W, strain mcm21, active compounds read low 1 | locus YDR388W, active compounds read low 1.01 | locus YDR502C, strain sam2, active compounds read low 1.01 | [4] 1.02 | locus YER110C, active compounds read low 0.996 | locus YER155C, strain BEM2, active compounds read low 1.04 | locus YER167W, strain BCK2, active compounds read low 1.05 | locus YGL078C, strain dbp3, active compounds read low 1.01 | locus YGL086W, strain mad1, active compounds read low 0.999 | locus YGL248W, strain PDE1, active compounds read low 1.03 | [5] 1.05 | locus YGR135W, strain pre9, active compounds read low 0.976 | locus YGR252W, strain gcn5, active compounds read low 0.936 | [6] 1.03 and 0.988 | locus YHR079C, strain IRE1 (second series), active compounds read low 1.02 | [11] 0.999 | locus YHR094C, strain hxt1, active compounds read low 1 | locus YHR129C, strain ARP1, active compounds read low 1.02 | locus YHR200W, strain rpn10, active compounds read low 1 | locus YIL066C, strain RNR3, active compounds read low 1.06 | locus YIL073C, strain SPO22, active compounds read low 1.03 | locus YIL125W, strain kgd1, active compounds read low 1 | locus YIR030C, strain dcg1, active compounds read low 1.04 | [12] 1.02 and 0.997 | locus YJL134W, strain LCB3, active compounds read low 1.03 | locus YJL168C, strain set2, active compounds read low 1 | locus YJL187C, strain SWE1 (second series), active compounds read low 0.976 | [7] 1.04 | [13] 0.925 | locus YKL009W, strain mrt4, active compounds read low 1.01 | locus YKL068W, active compounds read low 1.01 | locus YKL085W, strain MDH1 (second series), active compounds read low 1.02 | locus YKL085W, strain MDH1, active compounds read low 1.02 | locus YKR001C, strain vps1, active compounds read low 1.02 | [8] 1.17 | locus YLR058C, strain SHM2, active compounds read low 0.995 | locus YLR102C, strain apc9, active compounds read low 0.995 | [14] 0.989 | [9] 1.15 | locus YLR268W, strain sec22, active compounds read low 0.989 | locus YLR330W, strain CHS5, active compounds read low 1.03 | locus YLR342W, strain FKS1 (second series), active compounds read low 1.01 | locus YLR371W, strain rom2, active compounds read low 1 | locus YLR418C, strain cdc73, active compounds read low 1.01 | locus YML016C, strain PPZ1, active compounds read low 1.03 | locus YML032C, strain rad52, active compounds read low 1.01 | locus YML124C, strain tub3, active compounds read low 1.01 | locus YMR078C, strain ctf18, active compounds read low 0.99 | locus YMR223W, strain ubp8, active compounds read low 0.997 | [10] 1.09 | locus YNL067W, strain RPL9B, active compounds read low 1.05 | [15] 0.926 | locus YNL233W, strain BNI4, active compounds read low 1.05 | locus YNL250W, strain rad50, active compounds read low 0.996 | locus YNL271C, strain bni1, active compounds read low 0.994 | locus YNL298W, strain CLA4, active compounds read low 0.99 | locus YNL307C, strain MCK1, active compounds read low 1.01 | locus YNR052C, strain pop2, active compounds read low 1.01 | locus YOL006C, strain TOP1, active compounds read low 1.27 | locus YOL012C, strain htz1 0.899 | locus YOL147C, strain pex11, active compounds read low 1 | [16] 1.02 | locus YOR069W, strain VPS5, active compounds read low 1.02 | locus YOR136W, strain idh2, active compounds read low 0.994 | locus YOR144C, strain elg1, active compounds read low 1.01 | locus YOR184W, strain ser1, active compounds read low 1.02 | [17] 1.01 | locus YOR316C, strain cot1, active compounds read low 0.995 | [18] 0.994 | locus YPR119W, strain clb2, active compounds read low 1.02 | locus YPR141C, strain kar3, active compounds read low 1.01 | locus YPR163C, strain tif3, active compounds read low 0.978 | locus YPR167C, strain met16, active compounds read low 1.02 | strain wtn01, active compounds read low 0.997
